The list is not random: actives were taken first. Their share in the collection is about 1.3%.
NFkB transloc inh: inhibitors of IL-1B driven NFkB p65 nuclear import, primary screen, imaging, HUVEC, IL-1B stimulus, high-content imaging; hit rate 0.43% among 94,000; inhibition, % at 2 µM; HUVEC IL-1B NFkB p65 nuclear translocation imaging;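 active = inhibition above about 30% together with a positive call from visual inspection of the well image, limit read from the data; inconclusive = inhibition above a set limit but visual check negative; inactive = inhibition not above a set limit, visual check negative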;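 note: nuclear over cytoplasmic p65 intensity ratio measured by imaging; 0% = IL-1B stimulated DMSO wells and 100% = unstimulated DMSO wells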
NFkB transloc pot: enhancers of NFkB p65 translocation in HUVEC – imaging, IL-1B stimulus, high-content imaging, primary screen. HUVEC IL-1B NFkB p65 nuclear translocation imaging. activation, % at 2 µM. hit rate 0.3% among 94,000;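 active = activation above 40%, about the mean plus 3 SD, also judged a hit on visual image review; inconclusive = activation above 40% but not a hit on visual review; inactive = activation not above 40% and no visual hit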;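 note: percent activation is computed from the nuclear over cytoplasmic p65 intensity ratio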
INS promoter inh: inhibitors of insulin promoter-driven GFP, primary screen, imaging, TRM-6 cells (human fetal islet line), eGFP reporter, cell count | reporter expression induced with tamoxifen | inhibition, % at 2 µM | hit rate 0.9% among 130,000;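 active = inhibition above the mean plus 3 SD, with well images judged a real hit on visual review, cut at about 60% in these data, passing the limit was not always enough; inconclusive = inhibition over the cutoff but images rejected on review; inactive = inhibition not above the cutoff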
HUVEC tox IL1B: cytotoxicity in IL-1B stimulated HUVEC, primary screen, cytotoxicity control for IL-1B NFkB translocation project, imaging, Hoechst nuclear count, IL-1B stimulus. cell count reduction, % at 2 µM. hit rate 0.41% among 94,000. HUVEC cell count loss;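 active = cell count reduction more than 3 SD above the screen-wide mean, cut at about 70% in these data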;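 note: normalized per plate to untreated control cells as the no-loss baseline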
Active calls of the source: *; ? = inconclusive; . = no result given.

SMILES	NFkB transloc inh	NFkB transloc pot	INS promoter inh	HUVEC tox IL1B
CC(C)(C)c1nnc(NC(=O)CN2C(=O)C3C4C=CC(C4)C3C2=O)s1 (stereo unspecified)	6	-6	75*	-18
OCCSc1ncnc2c1oc1ccccc12	32*	-32	0	-10
Cc1ccc(C(=O)O/N=C2\CCCc3ccccc32)cc1	-1	1	13	8
Cn1c(=O)c(S(=O)(=O)C(C)(C)C)c(O)c2ccccc21	.	.	14	.
CSC1=NSC2=NC(=O)/C(=C\c3cccs3)C(=N)N12	.	.	79*	.
C[C@@H]1CN(Cc2cn(C)nc2-c2cccc(Cl)c2)C[C@H](C)O1	.	.	-115	.
CCS(=O)(=O)n1nc(-c2ccc(Cl)cc2)nc1SC	.	.	72*	.
CCCc1nc(SCC(=O)N2CCCc3ccccc32)c2c(=O)n(C)c(=O)n(C)c2n1	7	-7	.	21
COc1cc2c(cc1NC(=O)c1cccc([N+](=O)[O-])c1)oc1ccccc12	9	-9	-19	78*
CCOC(=O)C1(C)C=C(Nc2ccc(C)cc2)C(=O)N1c1ccc(C)cc1 (stereo unspecified)	.	.	70*	.
CCC(C)Sc1nc2c(c(=O)[nH]c(=O)n2C)n1C (stereo unspecified)	-7	7	-8	91*
CCc1nnc(NC(=O)CSc2nnc(Cc3ccccc3)n2-c2ccccc2)s1	-12	12	82*	-104
COCCn1nnnc1C(C(C)C)N1CCN(C(=O)c2ccco2)CC1 (stereo unspecified)	29	-29	-45	88*
Cc1cc(F)c(F)c(C(=O)N2CCOCC2)c1	-4	4	-100	37
COc1cc(C(=O)Nc2nnc(CC(C)C)s2)c([N+](=O)[O-])cc1OC	.	.	47	.
COCCCNC(=S)NC(=O)c1ccc(C)cc1	.	.	47	.
CCn1cnc2scc(-c3ccccc3)c2c1=O	-3	3	59	-1
COc1ccc(C(=O)Nc2ccc3c4c(cccc24)CC3)cc1	10	-10	100*	-47
Cc1ccc(-c2cc(N)n(-c3ccccc3)n2)cc1	67*	-67	19	-18
COc1ccc(C2=NN(C)C(=NCc3ccccc3)SC2)cc1	36*	-36	11	-5
CCN(CC)CCn1c(=S)[nH]c2cc(C(=O)N3CC=C(c4ccccc4)CC3)ccc2c1=O	.	.	-43	.
Cc1cc(C)nc(SCc2ccc(C(=O)O)o2)n1	-8	8	.	34
O=S1(=O)C=C(Sc2nc3cc(Cl)ccc3o2)c2ccccc21	56*	-56	.	24
COc1cccc(CNc2ccc([N+](=O)[O-])c(NCC(=O)O)n2)c1	.	.	0	.
Cc1ccnc(N/C=C(/NC(=O)c2ccccc2)C(=O)N/N=C\c2ccc(F)cc2)n1	56*	-56	.	78*
SMILES	NFkB transloc inh	NFkB transloc pot	INS promoter inh	HUVEC tox IL1B
COc1ccc(/C=N/NC(=O)CSCc2ccc([N+](=O)[O-])cc2)cc1OC	.	.	-90	.
Cc1cc(Cl)c(S(=O)(=O)N2CC(C)OC(C)C2)cc1OCC(N)=O (stereo unspecified)	9	-9	6	-10
Clc1ccc(/C=C/c2ncc3ccccn23)cc1	.	.	41	.
N/C(=N\OC(=O)COc1ccc(Br)cc1)c1ccncc1	.	.	13	.
O=C(NNC(=O)c1cccs1)c1ccc([N+](=O)[O-])cc1	.	.	-42	.
O=C(CSCc1c(Cl)cccc1Cl)Nc1ccc2c(c1)OCCO2	.	.	11	.
Fc1c(F)c(F)c(CSc2nc3ccccc3[nH]2)c(F)c1F	0	0	74	-61
O=C(O)c1cnc2ccccc2n1	-13	13	85*	-10
CCc1nc2oc3cc(OC)ccc3c(=O)c2c(=O)n1Cc1ccccc1	3	-3	67*	26
N#Cc1nc(-c2cccc3ccccc23)oc1N1CCCCC1	1	-1	13	13
COc1ccc(CN2C(=O)CCC2(C)C(=O)NC2CCCC2)c(OC)c1 (stereo unspecified)	.	.	70*	.
Cc1cc(N2CCOCC2)nc2ccc(NC(=S)N3CCCCC3C)cc12 (stereo unspecified)	.	.	73*	.
COc1ccc(S(=O)(=O)NNC(=O)c2csc(-n3nc(C)cc3C(F)(F)F)n2)cc1OC	-52	52*	-24	-5
CCN(CC)CCNC(=O)c1cccc(NC(=O)C(=O)c2ccccc2NC(C)=O)c1	.	.	-11	.
CCOc1ccc(N(CC(=O)Nc2ccc(OC)cc2)S(=O)(=O)c2c(C)[nH]c(=O)[nH]c2=O)cc1	.	.	7	.
COCCNC(=O)C(c1cccnc1)N(Cc1ccc(C)cc1)C(=O)Cn1nnc2ccccc21 (stereo unspecified)	.	.	-4	.
CCC(=O)NC(Nc1nc(C)cs1)(C(=O)OC)C(F)(F)F (stereo unspecified)	.	.	-21	.
Cc1ccccc1/C=N/Nc1ccnc2cc(Cl)ccc12	.	.	80*	.
CCNC(=O)N1CCOCC1	2	-2	86*	-16
CC(NC(=O)c1ccc(Br)cc1)c1ccccc1 (stereo unspecified)	.	.	21	.
O=C(CC1C(=O)NCCN1C(=O)c1ccc(F)cc1)OCc1ccccc1 (stereo unspecified)	-13	13	-9	92*
CC(=NCc1cccc(Cl)c1)c1nc(-c2ccco2)oc1O	.	.	-129	.
Cc1ccc(S(=O)(=O)CCSc2cccc(C(=O)Nc3ccccc3C(=O)O)c2)cc1	.	.	-13	.
O=C(c1ccc(N2CCCC2=O)cc1)N1CCN(c2ccccc2)CC1	-44	44*	36	-31
O=C(c1cc2ccccc2oc1=O)N1CCN(c2ncccn2)CC1	-2	2	79*	8
SMILES	NFkB transloc inh	NFkB transloc pot	INS promoter inh	HUVEC tox IL1B
CSc1nc2cc(F)c(F)cc2n1C	-36	36	86*	-20
COc1ccc(CSCC(=O)N/N=C/c2ccccc2O)cc1	.	.	75*	.
COc1ccc(NC(=O)c2cc(C(C)C)on2)cc1OC	4	-4	9	-40
Cc1ccccc1C(=O)N1CCN(c2ccc(NC(=O)c3ccco3)cc2Cl)CC1	-7	7	85*	0
COc1ccc(CC(=O)OCC(=O)NC(=O)NC23CC4CC(CC(C4)C2)C3)cc1	8	-8	-19	-9
COc1ccc2c(OC)cc(-c3ccccc3)nc2c1	-9	9	100*	7
CCc1nnc(NC(=O)CSc2nnc(-c3cccnc3)n2CCc2ccccc2)s1	-43	43*	.	-31
Cc1ccc(NC(=O)COC(=O)CN2C(=O)NC(C)(C)C2=O)cc1S(=O)(=O)N1CCOCC1	.	.	79*	.
Cc1ccc(-n2ncc3c(=O)n(CC(=O)N4CCN(c5ccccc5)CC4)cnc32)cc1C	.	.	-37	.
Cc1cc2ccccn2c1C(=O)Nc1cccc(Cl)c1	.	.	15	.
CCn1cc(Cl)c(C(=O)N2N=C(c3ccc4ccccc4c3)CC2c2ccccc2O)n1 (stereo unspecified)	.	.	67*	.
C=CCn1c(SCC(=O)Nc2cc(C)on2)nc2sc3c(c2c1=O)CCCC3	23	-23	16	-12
O=C(COC(=O)c1cccnc1Cl)Nc1ccc2c(c1)OCCO2	.	.	43	.
CC(C)(C)c1nc(SCC(=O)N2CC(=O)Nc3ccccc32)c2ccccc2n1	.	.	-20	.
CCCN1CCN(CCCNC(=O)c2cc3c(=O)n(C)c4ccccc4c3n2C)CC1	90*	-89	.	-6
Cc1ccc(OCC(=O)N2CCCCC2)c(Br)c1	97*	-97	-16	87*
Cc1cc(C(F)F)nn1CC(=O)NC1C(=O)N2C(C(=O)O)=C(CSc3nnnn3C)CSC12 (stereo unspecified)	.	.	35	.
